Source: PubChem BioAssay
Sampled rows, rich in hits. Any-hit rate of the full collection: about 14%.
NS1 inh = blocks influenza NS1 protein function. Potency, µM (doses to about 46.1 µM), inactives show at the highest dose activity, positive = more growth. 270,000 compounds, 0.4% hits. AID 2326; calls by dose curve; further: potency means the concentration at half of the fitted maximal effect; actives are rising curves; nearly all actives have a fitted effect of over 50% in size
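S. cerevisiae expressing influenza A NS1, grown in glucose, washed, then diluted 1:100 into pH 6.0 -URA galactose medium with 23 nl compound. Growth recovery read as OD600; NS1-free strain serves as control.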
Giardia FBPA inh = Giardia lamblia aldolase inhibition | 290,000 compounds, 0.71% hits | Potency, µM (top dose mostly 59.6 µM), for the others: top-dose activity, negative = inhibition, most hits filed as inhibitors | purified Giardia FBPA | A8B2U2; further: potency means the concentration at half of the fitted maximal effect; on the % scale 0 is the no-effect control and ±100 the full control effect; nearly all actives have a fitted effect of over 55% in size
Target sequence (A8B2U2 whole entry, looked up): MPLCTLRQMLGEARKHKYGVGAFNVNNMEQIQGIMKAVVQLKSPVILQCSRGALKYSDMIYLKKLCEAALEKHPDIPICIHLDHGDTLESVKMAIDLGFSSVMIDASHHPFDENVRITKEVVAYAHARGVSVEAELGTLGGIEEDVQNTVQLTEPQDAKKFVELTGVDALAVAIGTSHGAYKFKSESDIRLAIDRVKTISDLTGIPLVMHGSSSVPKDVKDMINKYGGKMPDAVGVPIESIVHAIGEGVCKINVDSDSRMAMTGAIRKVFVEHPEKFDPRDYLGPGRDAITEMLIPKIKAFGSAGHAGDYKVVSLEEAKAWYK
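Giardia FBPA (40 nM reagent) was preincubated 10 min at RT with compound (up to 57.5 uM final), then substrate plus GAPDH/TPI/NAD/arsenate coupling system with diaphorase/resazurin was added; resorufin fluorescence (525/598 nm) was read after 20 min.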
Cycloheximide cs = counter-screen hit for Shiga toxin inhibitors, cycloheximide. cell reporter, cycloheximide protein synthesis inhibition counterscreen. max response, %. 300,000 compounds, 12% hits; in the data active means max response mostly above about 13%, no sharp cut-off; inactive means mostly below about 14%; further: read at 38.3 µM for the half of the compounds with a filed dose; 0% is about no effect
LmPK inhibitor = LmPK (Leishmania mexicana) enzyme inhibition; Q27686; purified LmPK, Kinase-Glo ATP luminescence, 1 h; Potency, µM (titrated, usually from 57.5 µM), without a hit: at the highest dose activity change, negative = inhibition, actives largely listed as inhibitors; 290,000 compounds, 0.37% hits; further: potency means the concentration at half of the fitted maximal effect; on the % scale 0 is the no-effect control and ±100 the full control effect
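ATP generated from ADP (0.1 mM) and PEP (0.5 mM) by 0.1 nM LmPK over 1 h at room temperature (pH 7.2 imidazole buffer) was detected by coupled luciferase luminescence. Values were normalized to uninhibited and no-enzyme wells.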
Shiga toxin inh = blocks Shiga toxin action in Vero cells; Vero cells, Shiga toxin protein synthesis inhibition reporter; inhibition, % at 38.7 µM; 290,000 compounds, 9.2% hits; in the data active means inhibition mostly above about 28%, no sharp cut-off; inactive means mostly below about 43%; further: 0% is about no effect
* = called active by the depositor; ? = inconclusive; nt = no result given; [ ] = another dose, or the depositor's remark. Unless noted, the call rests on the fitted dose curve; in most records, active means well fitted curve in the direction sought with a large enough effect; inconclusive means small, poorly fitted or top-dose-only effect, or another doubt; inactive means no such curve, though single readings can be large; an effect the other way counts as inactive or inconclusive.

SMILES	NS1 inh	Giardia FBPA inh	Cycloheximide cs	LmPK inhibitor	Shiga toxin inh
CCOc1cccc(/C=N/NC(=O)c2ccc3c(c2)OCCO3)c1O	12%	nt	29*	-3%	82*
COc1ccc(-c2noc(CSc3nnc(CCc4ccccc4)n3-c3ccccc3)n2)cc1OC	-18%	1%	0	-3%	-4
Cc1ccc(C)c(S(=O)(=O)c2c(C)cc(C)[nH]c2=O)c1	0%	15%	-3	-5%	10
O=C(Nc1sc2c(c1C(=O)O)CCCC2)c1ccccc1Cl	-33%	-19%	4	5%	nt
O=C1c2ccccc2C(=O)N1CCCc1nc(-c2ccc(Cl)cc2)no1	7%	-1%	-1	4%	-16
Nc1ccc(-c2nc3ccccc3o2)cc1	8%	-23%	57*	-15%	91*
CC(=O)c1sc(NC(=O)COc2ccccc2)nc1C	5%	2%	15*	-3%	57*
O=S(=O)(Nc1nnc(C2CC2)s1)c1ccccc1	-2%	0%	-3	0%	-8
NC(=O)c1ccsc1N	5%	?	-7	8%	-6
CN(C)c1nc(Oc2ccc(=O)[nH]n2)nc(N2CCOCC2)n1	11%	4%	-1	2%	1
O=C(c1cc2cc(Br)ccc2o1)N1CCOCC1	-4%	4%	19*	-3%	50*
O=C(Nc1ccc([N+](=O)[O-])cn1)c1ccc2c(c1)OCO2	nt	-2%	31*	2%	68*
COc1cc(C(=O)OCC(=O)Nc2sccc2C(N)=O)cc(OC)c1OC	nt	2%	10	2%	9
N#CCCn1c(=O)c(CCc2ccccc2)nc2cnc(Oc3cccc(Cl)c3)nc21	nt	-4%	nt	nt	nt
Cc1ccc(-c2ccccc2NC(=O)CCl)o1	-30%	-10%	16*	4%	51
COc1ccc(N=c2scc(-c3ccc(OC)cc3)n2CCO)cc1	-11%	-8%	30*	4%	63
CN=C1NN=C(c2cc(C)n(-c3c(C)n(C)n(-c4ccccc4)c3=O)c2C)CS1	14%	0%	-3	-5%	-6
Cc1cc(NC(=O)CCC(=O)NNC(=O)c2ccc(C(C)(C)C)cc2)no1	0%	3%	36*	-4%	80*
CCOc1ccc(-c2n[nH]c(C(=O)NN)c2C)cc1	?	5%	32*	1%	95*
O=C(N/N=C/c1ccc([N+](=O)[O-])o1)c1cc2ccccc2o1	-20%	-12%	11	2%	-11
C[C@H](NC(=O)c1ccccc1)C(=O)N1CCN(c2ccccc2)CC1	25%	2%	-2	2%	24
N#CC(=C1CCCC1)c1nc(-c2ccccc2O)cs1	2%	-11%	54*	-17%	106*
Cc1[nH]n(C(N)=S)c(=O)c1N=Nc1cccc(Cl)c1	-42%	?	32*	1%	60*
CC(C)(C)OC(=O)NC(Cc1ccccc1)C(=O)NC1COC2CC(n3cc(F)c(=O)[nH]c3=O)OC12 (centres undefined)	nt	3%	-1	nt	54
O=C(NC(=S)NCCc1ccccc1)c1ccco1	-64%	?	15	-6%	38
SMILES	NS1 inh	Giardia FBPA inh	Cycloheximide cs	LmPK inhibitor	Shiga toxin inh
COc1ccc(-n2nc3cc(N)c(Br)cc3n2)cc1	4%	1%	30*	6%	nt
Nc1nc(-c2ccc(C(=O)O)cc2)cs1	nt	5%	1	-19%	26
Cc1ccc(C(=O)CSC2=C(C#N)C(c3ccco3)C3=C(CCCC3=O)N2)cc1 (centres undefined)	16%	-5%	18*	0%	-18
O=C(N/N=C1/C[C@@H](O)[C@@H](O)[C@@H]2[C@H]3C(=O)N(c4ccc(F)cc4F)C(=O)[C@@H]3CC[C@H]12)OCc1ccccc1	nt	3%[12.9 µM]	nt	nt	nt
Cc1cc(/C=C(\C#N)C(=O)N2CCCCC2)cc(C)c1O	-5%	nt	17	-3%	51*
C/C(=N\O)c1ccc2[nH]ccc2c1	16%	0%	15*	2%	38
CN(CCCC1CCCC1)C(=O)CCc1nnc(-c2ccccc2)o1	-9%	9%	32*	-17%	53*
O=C(CCC1COc2ccccc2O1)NC1CCCCC1 (centres undefined)	-8%	3%	36*	2%	27
O=C(c1ccco1)n1nc(-c2ccco2)nc1SCc1ccccc1	-112%	-3%	19*	4%	43
O=C(c1ccco1)N1CCCC(N2CCN(c3cccc(C(F)(F)F)c3)CC2)C1 (centres undefined)	-11%	nt	-1	3%	-2
COc1ccc(NC(=O)CSC2=C(C#N)C(c3ccco3)C3=C(CCCC3=O)N2)c(OC)c1 (centres undefined)	5%	-17%	14	6%	-13
COc1ccc(C(=O)Nc2cc(C)on2)c(OC)c1	-30%	-4%	38*	-3%	41*
COC(=O)c1ccc(COC(=O)c2ccc(N(C)C)cc2)cc1	10%[9.22 µM]	-2%	41*	-2%	65*
N#CC1CC(c2ccccc2)=NN1c1ccccc1[N+](=O)[O-] (centres undefined)	nt	-6%	48*	2%	113*
CSc1ncccc1C(=O)NNc1cc(Cl)ccc1Cl	-56%	5%	1	2%	13
O=C(NC(=S)Nc1cc(Cl)ccc1O)c1cccc(Br)c1	-70%	-2%	42*	1%	90*
Cc1nc2ccccc2nc(=O)c1NNc1ccccc1	-3%	3%	20*	6%	23*
Cc1ccc(CC(=O)c2ccc(Cl)cc2)cc1	8%	2%	47*	-3%	68*
CCNc1ncc2nc(C)c(=O)n(Cc3cccs3)c2n1	nt	1%	nt	nt	nt
COc1cccc(NC(=O)c2ccc3c(c2)C(=O)N(CC2CCCO2)C3=O)c1 (centres undefined)	-9%	-5%	30*	-10%	40
O=C1[C@H]2[C@H]3C=C[C@@H](C4[C@H]3[C@@H]3C(=O)N(CN5CCSCC5)C(=O)[C@H]43)[C@H]2C(=O)N1CN1CCSCC1 (some centres undefined)	5%	nt	nt	nt	nt
CCCCc1nc2c(c3c1C[C@H](C)OC3)CN(C(=O)c1cc(I)ccc1F)CC2	nt	5%[12.9 µM]	nt	-2%[11.5 µM]	nt
Cc1cc(C)c(C(=O)Cn2nc(C)c([N+](=O)[O-])c2C)cc1C	nt	0%	-2	5%	-7
CC[C@H](C)[C@H](NC(=O)[C@H](Cc1ccc(O)cc1)NC(=O)[C@@H](NC(=O)[C@H](CCCNC(=N)N)NC(=O)[C@@H](N)CC(=O)O)C(C)C)C(=O)N[C@@H](Cc1cnc[nH]1)C(=O)N1CCC[C@H]1C(=O)N[C@@H](Cc1ccccc1)C(=O)N[C@@H](Cc1cnc[nH]1)C(=O)N[C@@H](CC(C)C)C(=O)N[C@@H](CC(C)C)C(=O)N[C@H](C(=O)N[C@@H](Cc1ccc(O)cc1)C(=O)N[C@@H](CO)C(=O)O)C(C)C	nt	-3%	-5	nt	2
O=C(COc1ccc(F)c(Cl)c1)N1CCCCCCC1	9%	16%	7	4%	12
CC(C)c1ccc(CNc2ccc(N3CCOCC3)cc2)cc1	2%	-28%	20	3%	26
CN(C(=O)/C=C/c1cnc2ccccc2c1)C1CCCCC1	nt	-10%	26*	0%	70*
O=C(COc1ccc2ccc(=O)oc2c1)Nc1nccs1	0%	-10%	64*	-4%	68*
CC[C@H](C)[C@H](NC(=O)[C@H](CO)NC(=O)[C@H](CC(C)C)NC(=O)[C@@H]1CCCN1C(=O)[C@@H]1CCCN1C(=O)[C@H](CC(=O)O)NC(=O)[C@@H](N)CC(=O)O)C(=O)N[C@@H](CC(=O)O)C(=O)N[C@@H](CC(C)C)C(=O)N[C@H](C(=O)N[C@@H](Cc1ccccc1)C(=O)N[C@@H](Cc1cnc[nH]1)C(=O)N[C@@H](CC(C)C)C(=O)N[C@@H](CC(C)C)C(=O)N[C@@H](CCCNC(=N)N)C(=O)N[C@H](C(=O)N[C@@H](CC(C)C)C(=O)N[C@@H](CC(C)C)C(=O)N[C@@H](CCC(=O)O)C(=O)N[C@@H](CC(C)C)C(=O)N[C@@H](C)C(=O)N[C@@H](CCCNC(=N)N)C(=O)N[C@H](C(=O)N[C@@H](CCC(N)=O)C(=O)N[C@@H](CO)C(=O)N[C@@H](CCC(N)=O)C(=O)N[C@@H](CCCNC(=N)N)C(=O)N[C@@H](CCC(=O)O)C(=O)N[C@@H](CCCNC(=N)N)C(=O)N[C@@H](C)C(=O)N[C@@H](CCC(=O)O)C(=O)N[C@@H](CCC(N)=O)C(=O)N[C@@H](CC(N)=O)C(=O)N[C@@H](CCCNC(=N)N)C(=O)N[C@H](C(=O)N[C@H](C(=O)N[C@@H](Cc1ccccc1)C(=O)N[C@@H](CC(=O)O)C(=O)N[C@@H](CO)C(=O)N[C@H](C(N)=O)C(C)C)[C@@H](C)CC)[C@@H](C)CC)[C@@H](C)O)[C@@H](C)O)[C@@H](C)O	nt	-1%	13	nt	-7
